Records with an inconclusive call do not appear. Activity calls are given as the source filed them. Unless noted, calls come from the whole dose curve.
Assays:
[1] = qHTS assay to identify small molecule agonists of the sonic hedgehog signaling (Shh) pathway (AID 1259368);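 note: NIH/3T3-derived 3T3Gli1-Luc cells carrying a stable Gli1-driven firefly luciferase reporter; series mostly up to about 92 µM; nearly all actives have a fitted effect of over 15% in size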
Summary of the method: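 Luminescence was read after 30 min at room temperature with luciferase reagent. Before that, 3T3Gli1-Luc cells (NIH/3T3 clone, stable Gli1-Luc reporter; 2,000/well) were exposed to compounds for 24 hr at 37C, 5% CO2, compounds being added 4 hr post-plating.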

[2] = qHTS assay to identify small molecule antagonists of the sonic hedgehog signaling (Shh) pathway (AID 1259369); note: nearly all actives have a fitted effect of over 45% in size
Summary of the method: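 Antagonist mode: compound added to 3T3 Gli1-Luc cells followed by conditioned-medium stimulation, 24 h at 37 C, 5% CO2. Inhibition taken as loss of Gli1-driven luciferase luminescence.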

[3] = target: Estrogen receptor beta (Homo sapiens) (UniProt Q92731); assay: qHTS assay to identify small molecule antagonists of the estrogen receptor beta (ER-beta) signaling pathway (AID 1259378; active = well fitted inhibition curve with a large enough effect in the signal ratio in the repeat runs, not every such curve was filed as active; the % refers to the signal ratio)
Estrogen receptor beta (Homo sapiens), sequence (Q92731 whole entry, looked up): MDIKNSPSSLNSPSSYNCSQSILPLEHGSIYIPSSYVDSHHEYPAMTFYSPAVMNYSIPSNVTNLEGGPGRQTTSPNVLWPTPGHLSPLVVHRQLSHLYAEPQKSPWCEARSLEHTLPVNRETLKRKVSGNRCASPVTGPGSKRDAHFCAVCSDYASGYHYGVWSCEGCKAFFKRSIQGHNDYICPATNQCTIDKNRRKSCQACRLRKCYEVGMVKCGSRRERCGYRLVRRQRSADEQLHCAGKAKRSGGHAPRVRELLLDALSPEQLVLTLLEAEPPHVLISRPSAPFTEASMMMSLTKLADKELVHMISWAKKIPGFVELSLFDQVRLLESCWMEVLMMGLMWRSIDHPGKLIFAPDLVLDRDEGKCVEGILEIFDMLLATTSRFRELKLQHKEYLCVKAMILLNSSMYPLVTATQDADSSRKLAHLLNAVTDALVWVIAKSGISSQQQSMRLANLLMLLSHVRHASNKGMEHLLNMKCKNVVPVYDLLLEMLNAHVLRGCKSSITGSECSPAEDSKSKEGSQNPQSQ
Summary of the method: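 ER-beta-UAS-bla HEK293T cells in 2% charcoal-stripped FBS medium treated with compound plus 1nM final 17-beta-estradiol for 16 hr at 37C. Beta-lactamase reporter read by FRET substrate fluorescence after 2 hours at room temperature.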

[4] = qHTS assay to identify small molecule agonists of the androgen receptor (AR) signaling pathway in the presence of an antagonist - cell viability counter screen (AID 1259379; active = well fitted curve in the direction sought with a large enough effect in the repeat runs; an effect the other way counts as inactive or inconclusive;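 note: MDA-kb2 human breast cancer cells carrying an MMTV luciferase reporter; series mostly up to about 92 µM; nearly all actives have a fitted effect of over 25% in size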)
Summary of the method: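 Cytotoxicity counter-screen run in the same wells as the nilutamide-challenged (3.0 µM final) AR agonist assay in MDA-kb2 cells. Compounds tested at 15 concentrations for 16 h, 37 °C without CO2; CellTiter-Fluor fluorescence read.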

[5] = qHTS assay to identify small molecule agonists of the estrogen receptor beta (ER-beta) signaling pathway - cell viability counter screen (AID 1259380; active = well fitted curve in the direction sought with a large enough effect in the repeat runs; an effect the other way counts as inactive or inconclusive; note: nearly all actives have a fitted effect of over 30% in size)
Summary of the method: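 Cell viability counter screen: CellTiter-Glo luminescence (30 min, room temperature) measured in the same wells as the beta-lactamase readout, after 16 hr compound exposure at 37C of ER-beta-bla HEK293T cells in 2% charcoal-stripped FBS medium.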

[6] = target: Androgen receptor (Homo sapiens) (UniProt P10275); assay: qHTS assay to identify small molecule agonists of the androgen receptor (AR) signaling pathway in the presence of an antagonist (AID 1259381); note: nearly all actives have a fitted effect of over 15% in size
Androgen receptor (Homo sapiens), sequence (P10275 whole entry, looked up): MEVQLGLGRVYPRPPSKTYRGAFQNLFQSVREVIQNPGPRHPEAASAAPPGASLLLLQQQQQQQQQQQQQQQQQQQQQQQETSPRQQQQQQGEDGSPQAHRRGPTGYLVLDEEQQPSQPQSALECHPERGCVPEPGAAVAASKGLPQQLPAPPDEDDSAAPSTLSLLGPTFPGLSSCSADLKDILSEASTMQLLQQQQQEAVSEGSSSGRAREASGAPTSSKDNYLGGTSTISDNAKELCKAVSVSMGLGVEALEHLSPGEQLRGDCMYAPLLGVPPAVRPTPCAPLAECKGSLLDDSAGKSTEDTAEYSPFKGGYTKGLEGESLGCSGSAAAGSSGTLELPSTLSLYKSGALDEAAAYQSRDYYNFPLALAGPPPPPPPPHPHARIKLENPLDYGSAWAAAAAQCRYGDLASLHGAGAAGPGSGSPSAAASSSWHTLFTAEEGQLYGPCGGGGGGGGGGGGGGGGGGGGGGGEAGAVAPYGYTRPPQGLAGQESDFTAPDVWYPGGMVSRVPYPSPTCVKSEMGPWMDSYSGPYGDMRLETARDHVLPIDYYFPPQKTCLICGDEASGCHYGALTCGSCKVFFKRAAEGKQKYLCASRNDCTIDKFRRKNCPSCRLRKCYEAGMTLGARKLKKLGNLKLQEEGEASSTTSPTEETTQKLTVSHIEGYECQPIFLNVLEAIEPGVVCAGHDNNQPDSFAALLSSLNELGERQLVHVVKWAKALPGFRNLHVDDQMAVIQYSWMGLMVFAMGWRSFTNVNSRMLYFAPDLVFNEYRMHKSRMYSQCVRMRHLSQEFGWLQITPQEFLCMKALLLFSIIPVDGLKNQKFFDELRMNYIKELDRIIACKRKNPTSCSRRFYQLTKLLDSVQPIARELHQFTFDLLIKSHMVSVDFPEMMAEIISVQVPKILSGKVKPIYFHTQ
Summary of the method: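 Agonist-mode confirmation run against 3.0 uM final nilutamide: compounds titrated at 15 concentrations onto MDA-kb2 MMTV-luciferase reporter cells. Luminescence measured with ONE-Glo following 16 hr incubation, 37C, 0% CO2.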

[7] = qHTS assay to identify small molecule antagonists of the estrogen receptor beta (ER-beta) signaling pathway - cell viability counter screen (AID 1259382; active = well fitted curve in the direction sought with a large enough effect in the repeat runs; an effect the other way counts as inactive or inconclusive; note: series mostly up to about 92 µM; nearly all actives have a fitted effect of over 55% in size)
Summary of the method: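 Cytotoxicity was measured in the same wells by CellTiter-Glo luminescence after 30 min at room temperature. Cells were ER-beta-bla HEK293T in charcoal-stripped serum, given compound together with 1 nM E2 and incubated 16 h at 37C.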

[8] = target: Estrogen receptor (Homo sapiens) (UniProt P03372); assay: qHTS assay to identify small molecule agonists of the estrogen receptor alpha (ER-alpha) signaling pathway in the presence of an antagonist (AID 1259383); note: top concentration of the series differs between compounds; nearly all actives have a fitted effect of over 15% in size
Estrogen receptor (Homo sapiens), sequence (P03372 whole entry, looked up): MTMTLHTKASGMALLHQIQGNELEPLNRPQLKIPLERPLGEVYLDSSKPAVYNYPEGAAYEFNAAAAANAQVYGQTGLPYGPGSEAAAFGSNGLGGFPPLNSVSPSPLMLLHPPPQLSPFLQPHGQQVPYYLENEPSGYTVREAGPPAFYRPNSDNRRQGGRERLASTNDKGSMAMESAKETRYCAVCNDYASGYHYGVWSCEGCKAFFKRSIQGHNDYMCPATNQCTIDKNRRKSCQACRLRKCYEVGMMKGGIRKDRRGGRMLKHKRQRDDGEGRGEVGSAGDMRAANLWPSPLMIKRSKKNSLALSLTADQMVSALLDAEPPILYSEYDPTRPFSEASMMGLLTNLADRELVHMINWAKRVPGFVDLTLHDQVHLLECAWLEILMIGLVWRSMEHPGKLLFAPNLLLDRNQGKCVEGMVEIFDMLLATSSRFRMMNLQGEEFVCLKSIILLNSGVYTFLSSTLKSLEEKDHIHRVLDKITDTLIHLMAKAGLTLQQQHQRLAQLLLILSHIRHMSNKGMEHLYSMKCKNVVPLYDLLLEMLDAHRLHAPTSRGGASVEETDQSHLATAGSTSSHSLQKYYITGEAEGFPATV
Summary of the method: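 Agonist-mode confirmation run in the presence of 10.0nM (final) ICI-182,780 antagonist. The reporter was ERE-driven luciferase in VM7Luc4E2 cells, grown in charcoal-stripped serum. Cells were exposed to 15-concentration compound series for 22hr, then ONE-Glo luminescence was read.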

[9] = qHTS assay to identify small molecule agonists or antagonists of the thyroid stimulating hormone receptor (TSHR) signaling pathway - wild type cell line counter screen (AID 1259384)
Summary of the method: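 Wild-type Hek293 cells, 800/well, 18 h at 37C, then compound with Ro20-1724 for 30 min RT. cAMP by HTRF (cAMP-d2/anti-cAMP cryptate), 1 h RT, fluorescence read. 15 concentrations, triplicates.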

[10] = target: Estrogen receptor beta (Homo sapiens) (UniProt Q92731); assay: qHTS assay to identify small molecule agonists of the estrogen receptor beta (ER-beta) signaling pathway (AID 1259377; active = well fitted activation curve with a large enough effect in the signal ratio in the repeat runs, not every such curve was filed as active; the % refers to the signal ratio)
Summary of the method: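 A UAS-controlled beta-lactamase reporter in ER-beta-UAS-bla HEK293T cells reports receptor activation. Compounds act for 16 hr at 37C in 2% charcoal-stripped serum, and a FRET substrate is read by fluorescence after 2 hours.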
% is set by controls: 0 for no effect and ±100 for the full control effect.

CC(C)(CC(=O)O)C(=O)O
inactive: outcome [1] | Potency [2] | outcome [3] | Potency [4] | Potency [5] | Potency [6] | Potency [7] | Potency [8] | outcome [9]

CC(C[N+](C)(C)C)OC(N)=O (centres undefined)
inactive: outcome [1] | Potency [2] | outcome [10] | outcome [3] | Potency [5] | Potency [7] | Potency [8]

CC(=O)OCC(CCn1cnc2cnc(N)nc21)COC(C)=O
inactive: outcome [1] | Potency [2] | outcome [3] | Potency [4] | Potency [5] | Potency [6] | Potency [7] | Potency [8] | outcome [9]

CCCCCCCCCCCCCC=O
inactive: activity change [1] -0.008% [at 8.39 µM] | activity change, negative = inhibition [2] 13.4% [at 8.39 µM] | activity, negative = inhibition [3] -23.6% [at 8.39 µM] | activity change, negative = cytotoxicity [4] -0.261% [at 8.39 µM] | activity change, negative = cytotoxicity [5] -3.43% [at 8.39 µM] | activity change, negative = cytotoxicity [7] -3.46% [at 8.39 µM] | activation [8] -0.924% [at 8.39 µM] | cAMP activity change [9] 0.631% [at 8.39 µM]

COc1c(N2C[C@@H]3CCCN[C@@H]3C2)c(F)cc2c(=O)c(C(=O)O)cn(C3CC3)c12
inactive: outcome [1] | Potency [2] | outcome [10] | Potency [4] | Potency [5] | Potency [7] | Potency [8]

c1ccc(CC2=NCCN2)cc1
inactive: outcome [1] | Potency [2] | outcome [10] | Potency [4] | Potency [5] | Potency [7] | Potency [8] | outcome [9]

NS(=O)(=O)c1cc(C(=O)NN2C[C@H]3[C@H]4CCC(C4)[C@H]3C2)ccc1Cl
inactive: outcome [1] | Potency [2] | outcome [3] | Potency [4] | Potency [5] | Potency [6] | Potency [7] | Potency [8] | outcome [9]

CC(=O)CC(C)C
inactive: outcome [1] | Potency [2] | outcome [3] | Potency [4] | Potency [5] | Potency [6] | Potency [7] | outcome [9]

CCN(Cc1ccncc1)C(=O)C(CO)c1ccccc1 (centres undefined)
inactive: outcome [1] | Potency [2] | outcome [10] | outcome [3] | Potency [4] | Potency [7] | outcome [9]

CCc1ccc(O)c(OC)c1
inactive: outcome [1] | Potency [2] | outcome [3] | Potency [4] | Potency [5] | Potency [7] | outcome [9]

CCCCCCCCCCCCCCCCC
inactive: outcome [1] | Potency [2] | outcome [10] | outcome [3] | Potency [5] | Potency [7] | Potency [8] | outcome [9]

COC(=O)CC(C)=O
inactive: outcome [1] | Potency [2] | outcome [3] | Potency [4] | Potency [5] | Potency [7] | outcome [9]

N=C(N)c1ccc(OCCCOc2ccc(C(=N)N)cc2)cc1
inactive: outcome [1] | Potency [2] | outcome [10] | outcome [3] | Potency [5] | Potency [7] | Potency [8] | outcome [9]

FC(F)OC(Cl)C(F)(F)F (centres undefined)
inactive: outcome [1] | Potency [2] | outcome [3] | Potency [4] | Potency [5] | Potency [7]

CC(C)(O)C(=O)c1ccccc1
inactive: outcome [1] | Potency [2] | outcome [3] | Potency [4] | Potency [5] | Potency [6] | Potency [7] | Potency [8] | outcome [9]

COc1ccccc1OCC(O)CN1CCN(CC(=O)Nc2c(C)cccc2C)CC1 (centres undefined)
inactive: outcome [1] | Potency [2] | outcome [3] | Potency [4] | Potency [5] | Potency [7] | Potency [8] | outcome [9]

Oc1ccc(C2CNCCc3c2cc(O)c(O)c3Cl)cc1 (centres undefined)
inactive: outcome [1] | Potency [2] | outcome [3] | Potency [4] | Potency [5] | Potency [7] | outcome [9]

COc1cc(C(=O)N2CCCCCCC2)cc(OC)c1OC
inactive: outcome [1] | Potency [2] | outcome [10] | outcome [3] | Potency [5] | Potency [7] | Potency [8] | outcome [9]

CC(C(=O)O)c1ccc(CC2CCCC2=O)cc1 (centres undefined)
inactive: outcome [1] | Potency [2] | outcome [3] | Potency [4] | Potency [5] | Potency [7] | Potency [8] | outcome [9]

COc1ccc2c(c1)CCCC2=O
inactive: outcome [1] | Potency [2] | Potency [4] | Potency [5] | Potency [7] | Potency [8]

CCN(CC)CCOCCOC(=O)C1(c2ccccc2)CCCC1
inactive: outcome [1] | Potency [2] | Potency [4] | Potency [5] | Potency [7] | Potency [8] | outcome [9]

C=C(C)CS(=O)(=O)O
inactive: outcome [1] | Potency [2] | Potency [4] | Potency [5] | Potency [6] | Potency [7] | Potency [8] | outcome [9]

Cc1sccc1Br
inactive: outcome [1] | Potency [2] | Potency [4] | Potency [5] | Potency [7] | Potency [8] | outcome [9]

CC(C)(C)NCCNC(C)(C)C
inactive: outcome [1] | Potency [2] | Potency [4] | Potency [5] | Potency [7] | Potency [8] | outcome [9]

CCO/C([O-])=N/c1c[n+](N2CCOCC2)no1
inactive: outcome [1] | Potency [2] | outcome [3] | Potency [4] | Potency [7] | Potency [8] | outcome [9]

NS(=O)(=O)c1cc(C(=O)O)cc(N2CCCC2)c1Oc1ccccc1
inactive: outcome [1] | Potency [2] | Potency [4] | Potency [5] | Potency [7] | Potency [8] | outcome [9]

N[C@@H](C(=O)N[C@@H]1C(=O)N2C(C(=O)O)=C(Cl)CS[C@H]12)c1ccccc1
inactive: activity change [1] -0.56% [at 8.39 µM] | activity change, negative = inhibition [2] -3.06% [at 8.39 µM] | activity change, negative = cytotoxicity [4] -6.11% [at 8.39 µM] | activity change, negative = cytotoxicity [5] 2.28% [at 8.39 µM] | activity change, negative = cytotoxicity [7] 5.71% [at 8.39 µM] | activation [8] 0.817% [at 8.39 µM] | cAMP activity change [9] -1.5% [at 8.39 µM]

O=C1OC(=O)C2CCCCC12 (centres undefined)
inactive: outcome [1] | Potency [2] | Potency [4] | Potency [5] | Potency [7] | Potency [8]

O=C(O)Cc1ccc(CCNS(=O)(=O)c2ccc(Cl)cc2)cc1
inactive: outcome [1] | Potency [2] | outcome [3] | Potency [5] | Potency [7] | Potency [8] | outcome [9]

N[C@H]1CN(c2c(F)cc3c(=O)c(C(=O)O)cn(C4C[C@H]4F)c3c2Cl)CC12CC2 (some centres undefined)
inactive: outcome [1] | Potency [2] | Potency [4] | Potency [5] | Potency [7] | Potency [8] | outcome [9]

Cn1cc(S(C)=O)c(=O)c2ccc(F)cc21 (centres undefined)
inactive: outcome [1] | Potency [2] | Potency [4] | Potency [5] | Potency [7] | Potency [8] | outcome [9]

C[C@](N)(Cc1ccc(O)cc1)C(=O)O
inactive: activity change [1] -0.726% [at 8.39 µM] | activity change, negative = inhibition [2] 37.1% [at 8.39 µM] | activity change, negative = cytotoxicity [4] -1.36% [at 8.39 µM] | activity change, negative = cytotoxicity [5] 14.6% [at 8.39 µM] | activity change, negative = cytotoxicity [7] 4.19% [at 8.39 µM] | activation [8] 1.12% [at 8.39 µM] | cAMP activity change [9] 3.57% [at 8.39 µM]

Brc1c(NC2=NCCN2)ccc2nccnc12
inactive: outcome [1] | Potency [2] | outcome [3] | Potency [4] | Potency [7] | outcome [9]

C[N+](C)(C)CCCCCC[N+](C)(C)C
inactive: outcome [1] | Potency [2] | Potency [4] | Potency [5] | Potency [7]

Source: PubChem BioAssay (Tox21)
